Data reported in PubChem BioAssay AID1851 (National Center for Advancing Translational Sciences (NCATS), 2009).
Where “and” joins values, the source holds several entries; their conditions need not be identical. Equal values may be shown once. Among all 16,000 compounds or so, about 5,800 (36%) were called active. Another 23% or so got no clear call; they are omitted. Calls follow the shape of the dose curve; as a rule, active = well fitted curve in the direction sought with a large enough effect; inconclusive = small, poorly fitted or top-dose-only effect, or effect the other way; inactive = no such curve, though single readings can be large or run the other way. The list shows a part of the results. A structure can be active in one record and inactive in another.

Each compound was assayed against Cytochrome P450 2C19 (Homo sapiens) (UniProt P33261) (assay: Cytochrome panel assay with activity outcomes). Conditions: recombinant CYP, pro-luciferin dealkylation, luminescence, p450-cyp2c19; series mostly up to 57.1 µM.
% is scaled to controls: 0 for no effect and ±100 for the full control effect.

Sequence of Cytochrome P450 2C19 (Homo sapiens) (P33261 whole entry, looked up): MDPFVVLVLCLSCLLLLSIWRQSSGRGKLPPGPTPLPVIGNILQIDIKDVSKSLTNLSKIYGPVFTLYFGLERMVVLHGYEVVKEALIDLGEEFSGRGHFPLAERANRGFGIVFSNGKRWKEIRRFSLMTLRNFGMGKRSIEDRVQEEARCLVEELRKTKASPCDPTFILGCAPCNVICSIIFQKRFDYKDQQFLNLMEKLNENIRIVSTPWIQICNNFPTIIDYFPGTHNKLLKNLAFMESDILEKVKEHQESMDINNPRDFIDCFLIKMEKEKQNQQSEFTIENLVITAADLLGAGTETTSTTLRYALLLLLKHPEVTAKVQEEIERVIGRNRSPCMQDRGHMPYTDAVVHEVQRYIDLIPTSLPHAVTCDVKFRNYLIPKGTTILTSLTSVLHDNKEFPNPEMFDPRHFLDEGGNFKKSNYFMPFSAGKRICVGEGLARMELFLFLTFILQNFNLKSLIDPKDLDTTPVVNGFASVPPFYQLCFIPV

Row | SMILES | AC50 | activity, negative = inhibition
1 | ON(CCc1ccncc1)Cc1ccccc1 | 0.316 µM (active) | –
2 | CCCc1cc2c(cc1NC(=O)c1ccccc1C)OCO2 | 0.178 µM (active) | –
3 | Cn1cc(C(=O)c2cccc(Cl)c2Cl)cc1C(=O)O | inactive | –
4 | C=CCCC(=O)Nc1nc(C)c(-c2csc(Nc3ccc(Cl)cc3)n2)s1 | 1.26 µM (active) | –
5 | CC12c3ccccc3C(c3ccccc31)C1C(=O)N(Cc3cccnc3)C(=O)C12 (centres undefined) | 1.26 µM (active) | –
6 | Cc1ccc(/C=C2\SC(=S)N(CCCC(=O)Nc3ccccn3)C2=O)cc1 | 10 µM (active) | –
7 | Cc1cc(C(=O)OCC(=O)NCCC(C)C)c2ccccc2n1 | 14.1 µM (active) | –
8 | CN(C)c1ccnc(-c2cccc(NS(C)(=O)=O)c2)n1 | inactive | –
9 | Cc1cc(O)c(C(C)C)cc1N=Cc1ccccc1O | 0.398 µM (active) | –
10 | CCOc1ccccc1Oc1coc2cc(OC)ccc2c1=O | 2.82 µM (active) | –
11 | N#C[C@H](c1ccccc1)N1CCCN([C@@H](C#N)c2ccccc2)C1c1ccccc1O (some centres undefined) | 0.251 µM (active) | –
12 | COc1ccccc1CNS(=O)(=O)c1ccc2[nH]cc(C(=O)O)c(=O)c2c1 | inactive | –
13 | O=C(Nc1ccc(Br)cc1)C1CCC(=O)N1Cc1ccccc1Cl (centres undefined) | 0.631 µM (active) | –
14 | O=C(c1cc(O)c(O)c([N+](=O)[O-])c1)c1ccccc1F | inactive | –
15 | CCOc1ccccc1C1C(C(N)=O)=C(C)Nc2nc(-c3ccc(OC)cc3)nn21 (centres undefined) | 10 µM (active) | –
16 | Cc1ccc(C(=O)NC(=S)NCC(=O)c2ccccc2)cc1 | inactive | –
17 | COc1ccc(-c2c(C)oc3c(CN4CCN(CCO)CC4)c(O)ccc3c2=O)cc1OC | inactive | –
18 | COC(=O)[C@H](N)Cc1ccc(Cl)cc1 | inactive | –
19 | COc1ccc(Cc2nnc(NC(=O)c3ccc(Cl)c([N+](=O)[O-])c3)s2)cc1 | inactive | –
20 | CCOC(=O)C1=C2SCC(=O)N2C(N)=C(C#N)C1 | 14.1 µM (active) | –

Row | SMILES | AC50 | activity, negative = inhibition
21 | O=C(O)C1(C(=O)O)CCN(S(=O)(=O)c2ccccc2)CC1 | – | 16.2% [at 11.4 µM] (inactive)
22 | COCCn1c(=O)c(-c2ccc(F)cc2)nc2cnc(Oc3ccccc3)nc21 | inactive | –
23 | FC(F)(F)c1cc(CN2CC3(CCNCC3)C2)cc(C(F)(F)F)c1 | inactive | –
24 | Cc1cccc(NC(=O)CCCN2C(=O)c3cccc4cccc(c34)C2=O)c1 | 14.1 µM (active) | –
25 | COc1ccc(N(CC(=O)NN=C2CCCC2)S(=O)(=O)c2ccccc2)cc1 | 6.31 µM (active) | –
26 | Cc1ccc2c(c1)C(=O)[C@@]1(O)CCN(c3ccccc3)C1=N2 | 7.94 µM (active) | –
27 | N=C1[C@@H](O)[C@]2(I)c3ccccc3N3C(=N)[C@H](O)[C@@H]4c5ccccc5N1[C@@H]4[C@@H]32 | 3.16 µM (active) | –
28 | Cc1cc(C)c(NC(=O)CS(=O)CC(=O)NCCCc2ccccc2)c(C)c1 (centres undefined) | inactive | –
29 | COc1cc(/C=N/NC(=O)c2cccs2)ccc1OCc1ccccc1 | 1.41 µM (active) | –
30 | Cc1ccc(C(=O)c2ccc(CC(=O)O)n2C)cc1 | inactive | –
31 | CCCCOc1ccc(C(=O)N/C(=C\c2cccc([N+](=O)[O-])c2)C(=O)OCCC)cc1 | inactive | –
32 | COc1cccc(Nc2ncc3nc(-c4ccc(F)cc4)c(=O)n(CCC#N)c3n2)c1 | inactive | –
33 | Oc1ccc2ccccc2c1CN(Cc1c(O)ccc2ccccc12)C1CCCCC1 | 1 µM (active) | –
34 | CNc1ncnc2c1ncn2[C@H]1C[C@H](OP(=O)(O)O)[C@H](COP(=O)(O)O)O1 | 1 µM (active) | –
35 | Cc1ccc(Nc2nc(-c3sc(NC(=O)c4ccc([N+](=O)[O-])cc4)nc3C)cs2)cc1 | 1.26 µM (active) | –
36 | N#Cc1ccccc1-c1ccc2ncnc(N3CCNCC3)c2c1 | inactive | –
37 | CCC(=O)n1nc(-c2ccc(OC)cc2)nc1N | 10 µM (active) | –
38 | CSc1ccc2c(c1)[C@H](N1CCN(C)CC1)Cc1ccccc1S2 | inactive and 2.51 µM (active) and 7.94 µM (active) | –
39 | O=C(/C=C/c1cccnc1)c1ccc(NC(=O)c2cccc(Br)c2)cc1 | 2.51 µM (active) | –
40 | O=C(c1cc(C(F)(F)F)cc(C(F)(F)F)c1)N1CCC2(CCN(Cc3nccs3)CC2)CC1 | inactive | –

Row | SMILES | AC50 | activity, negative = inhibition
41 | O=S(Cc1ccccc1)CC(O)(c1ccccc1)c1ccccc1 (centres undefined) | 5.01 µM (active) | –
42 | CCOC(=O)c1cnc2c(cnn2CC)c1NN=C(C)C | inactive | –
43 | CCOC(=O)c1nc(N)sc1C(=O)OCC | inactive | –
44 | CCCC(=O)Nc1cc(-c2cn3cccnc3n2)ccc1OC | inactive | –
45 | Cc1ccc(CNC(=O)Cn2c(=O)oc3ccccc32)o1 | 3.55 µM (active) | –
46 | FC(F)(F)c1ccc(N2CCN(c3cc(-c4ccccc4)nc4ncnn34)CC2)nc1 | 3.55 µM (active) | –
47 | O=S(=O)(O)c1ccc2cc(N=Nc3cc(S(=O)(=O)O)c4cccnc4c3O)ccc2c1 | – | -22.6% [at 11.4 µM] (inactive)
48 | O=C1COC(c2ccccc2O)=NN1CCCN1CCCC1 | – | 43.2% [at 11.4 µM] (inactive)
49 | NC(N)=NC(=O)c1nc(Cl)c(N)nc1N | inactive | –
50 | Cc1noc(C)c1C(=O)N1CCC2(CCCN(c3ccncc3)C2)CC1 | inactive | –
51 | Nc1nc2n[nH]nc2c(=O)[nH]1 | inactive | –
52 | Oc1ccc([C@@H]2CNCc3sccc32)cc1O | inactive | –
53 | Cc1ccc(C2C(C(=O)c3ccco3)=C(O)C(=O)N2c2nnc(C)s2)cc1 (centres undefined) | inactive | –
54 | O=C(O)[C@@H](O)c1ccc(F)cc1 | – | 10.1% [at 11.4 µM] (inactive)
55 | NCCNS(=O)(=O)c1cccc2cnccc12 | inactive | –
56 | COc1ccc(-c2ccc(=O)n(CC(=O)Nc3nnc(C(C)C)s3)n2)cc1OC | inactive | –
57 | O=C(COc1ccc(Br)cc1)Nc1ccc([N+](=O)[O-])cn1 | 2.82 µM (active) | –
58 | CCCC(=O)Nc1nc(-c2ccc3c(c2)CCN3S(C)(=O)=O)cs1 | inactive | –
59 | N#C/C(=C\c1ccc(N2CCCC2)c([N+](=O)[O-])c1)c1nc2ccccc2[nH]1 | 1 µM (active) | –
